An excerpt weighted towards active compounds, which were near 10% of everything screened.
HPGD inh – HPGD (human) dehydrogenase inhibition; P15428; purified HPGD, NADH fluorescence kinetic, PGE2 substrate; Potency, µM, for the others: at the highest dose activity change, negative = inhibition, usual class: inhibitors; 150,000 tested, 4.3% active; also: potency is read from the fitted curve at half-maximal effect
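20 nM HPGD preincubated 15 min at room temperature with compound in 50 mM Tris-HCl pH 8, 0.01% Tween 20. Started with 1 mM NAD+ and 30 uM prostaglandin E2; NADH fluorescence (360/450 nm) read 5 times over 30-s intervals, last minus first.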
12-hLO inh – 12-hLO (ALOX12) enzyme inhibition | 150,000 tested, 0.12% active | purified 12-hLO, xylenol orange hydroperoxide absorbance | Potency, µM (series often up to 57.1 µM), inactives show at the highest dose activity change, negative = inhibition, usual class: inhibitors; active = well fitted inhibition curve with a large enough effect; inconclusive = small, poorly fitted or top-dose-only effect; also: potency is read from the fitted curve at half-maximal effect; nearly all actives have a fitted effect of over 55% in size
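Hydroperoxide output read as Fe(III)-xylenol orange absorbance, 573-to-405 nm ratio, after 30 min reaction with 40 uM arachidonic acid. Enzyme: 150 nM purified human 12hLO, 15 min compound preincubation; 25 mM Hepes pH 7.0, room temperature.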
LMNA splice mod – changes lamin A minigene splicing in HeLa cells; HeLa LMNA splicing GFP/RFP minigene ratio, 48 h; Potency, µM (doses to about 46.1 µM), inactives show at the top dose ratio change, negative = inhibition, actives largely listed as inhibitors; 200,000 tested, 0.01% active; active = well fitted inhibition curve with a large enough effect in the signal ratio, with a control signal flat, not every such curve was filed as active; inconclusive = small, poorly fitted or top-dose-only effect, or effect the other way, or a change in a side signal; the % refers to the signal ratio; also: potency is read from the fitted curve at half-maximal effect
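Read-out is the ratio of GFP to DsRed2 object intensity, acquired by 488 nm laser-scanning cytometry on HeLa lamin A-EGFP minigene reporter cells. Compound incubation 48 hrs at 37 °C in Opti-MEM with 2% FBS; DMSO 0.5% final.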
ALDH1A1 inh – blocks purified human ALDH1A1 activity; P00352; Purified ALDH1A1, NADH fluorescence, propionaldehyde substrate; Potency, µM (doses to about 75.3 µM), without a hit: at the highest dose activity, negative = inhibition, usual class: inhibitors; 220,000 tested, 7.3% active;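 also: potency is read from the fitted curve at half-maximal effect; plate controls were no enzyme wells and a reference inhibitor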
Target sequence (P00352 whole entry, looked up): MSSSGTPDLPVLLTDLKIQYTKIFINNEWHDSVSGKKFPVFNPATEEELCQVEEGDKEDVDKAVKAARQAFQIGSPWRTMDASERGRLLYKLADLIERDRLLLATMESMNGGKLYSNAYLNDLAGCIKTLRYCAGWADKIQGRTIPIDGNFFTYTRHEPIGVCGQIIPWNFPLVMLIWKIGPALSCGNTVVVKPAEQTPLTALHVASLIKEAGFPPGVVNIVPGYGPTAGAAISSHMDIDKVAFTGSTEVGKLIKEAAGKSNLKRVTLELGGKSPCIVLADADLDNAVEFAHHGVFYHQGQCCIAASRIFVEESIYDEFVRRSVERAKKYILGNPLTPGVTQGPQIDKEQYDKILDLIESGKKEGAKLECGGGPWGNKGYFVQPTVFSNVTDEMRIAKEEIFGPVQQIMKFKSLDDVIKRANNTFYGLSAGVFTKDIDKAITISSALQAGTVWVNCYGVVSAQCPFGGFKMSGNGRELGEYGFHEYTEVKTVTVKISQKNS
PNC inhibitor – inhibitors of perinucleolar compartment assembly; PC3M PTB-GFP, PNC prevalence imaging, 16 h; hits give low values; 140,000 tested, 3.1% active; AID 2417; activity change (PNC), negative = inhibition, % at 10 µM;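 active = readout at or below -70, meaning at least 70% loss of cells showing the perinucleolar compartment, a nuclear body marking cancer cells; inconclusive = readout between -30 and a set limit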;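 also: plate controls were DMSO wells for no effect and camptothecin positive control wells for full effect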
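Read-out is percentage of cells bearing a perinucleolar compartment, from automated 20x imaging of fixed, Hoechst-stained PC3M PTB-GFP cells. Cells were seeded 4 h, then exposed 16 h to compound (23 nl of library stock) in duplicate plates.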
An asterisk follows results filed as active; ? = inconclusive; / = no result given; [ ] = dose if it differs, or a comment. Unless noted, calls follow the shape of the dose curve; as a rule, active = well fitted inhibition curve with a large enough effect (not every such curve was filed as active); inconclusive = small, poorly fitted or top-dose-only effect, or another doubt; inactive = no such curve, though single readings can be large or run the other way. Unless noted, % is scaled to controls: 0 for no effect and ±100 for the full control effect.

SMILES | HPGD inh | 12-hLO inh | LMNA splice mod | ALDH1A1 inh | PNC inhibitor
COc1ccccc1-n1c(SCC(=O)Nc2ccc(C)cc2)nc(O)cc1=O | -13% | 0.079µM* | 17% | ? | 14
COC(=O)c1cc(OC)c(OC)cc1NC(=O)CCCCCN1C(=O)CCC1=O | -18% | -2% | 4% | -12% | 1
CC(=O)OC[C@@H]1O[C@H](C/C=N\O[C@@H](C)CN2CCCCc3nc(C)c(C)cc32)C=C[C@@H]1OC(C)=O | / | / | / | -8%[13.5 µM] | /
Cc1cccc(C)c1OCC(=O)NCC1(N2CCOCC2)CCCCC1 | / | / | -17%[46 µM] | / | /
O=C(CSc1nc2ccccc2s1)Nc1ccc(Cl)c(C(=O)O)c1 | / | / | / | 2.5µM* | /
Cc1ccc(-n2ncc(C(=O)N3CCc4ccccc4C3)c2NC(=O)c2ccco2)cc1C | ? | -11% | -14% | 1µM* | -7
Cc1ccsc1C1C(C#N)=C(N)N(N(C)C)C2=C1C(=O)CCC2 (stereo unspecified) | / | / | / | 14µM* | /
CC1=NN(c2ccc([N+](=O)[O-])cc2)C(=O)C1[N+](=O)[O-] (stereo unspecified) | -24% | / | / | ? | /
C[C@]12CC[C@@H]3c4ccc(O)cc4CC[C@H]3[C@@H]1CC[C@H]2O | -1% | 0%[0.00818 µM] | / | -2% | /
O=C(NC(=S)Nc1ccc(S(=O)(=O)N2CCCCC2)cc1)c1cccs1 | -24% | 4% | -6% | ? | -20
Cc1nc(C)c(CCNS(=O)(=O)c2ccc(C)c(C)c2)s1 | / | / | 0%[46 µM] | / | /
COc1ccc(NC(=O)/C(C#N)=C/c2c(C)nn(-c3ccc(F)cc3)c2Cl)cc1Cl | -13% | -4% | 17% | 9% | -83*
CCOC(=O)CC1Sc2ccccc2NC1=S (stereo unspecified) | / | / | 1%[46 µM] | 7.9µM* | /
COc1cccc(N2C(=O)CSC23C(=O)N(CC(=O)Nc2cccc(Cl)c2)c2ccccc23)c1 (stereo unspecified) | / | / | -9%[46 µM] | / | /
COc1ccccc1/C=C1\SC(=O)N(CCC(=O)NNC(=O)c2ccccc2Cl)C1=O | 48% | 0% | ? | ? | -93*
O=C(CCC1CCCC1)NC1CCCCC1 | 16µM* | -1% | 5% | 7% | 5
O=c1cnn([C@@H]2O[C@H](CO)[C@@H](O)[C@H]2O)c(=O)[nH]1 | 1% | -6% | ? | -2% | -111*
COc1ccnc(N2CCN(c3cccc(C(F)(F)F)c3)CC2)c1C#N | -16% | -4% | 2% | -2% | 34
COc1ccc(C(=O)N2CCN(c3ccccn3)CC2)cc1[N+](=O)[O-] | / | / | -17%[46 µM] | ? | /
Cc1ccc(C(=O)CCNc2cccc(Br)c2)o1 | -12% | 7% | 3% | ? | 27
COc1cccc(OC)c1NC(=O)CN1CCC(NC(=O)c2cccc(F)c2)CC1 | -13% | 3% | -2% | 40µM* | ?
CC(C)N(Cc1ccccc1)C(=O)COC(=O)/C=C/c1cnc2ccccc2n1 | / | / | / | 16µM* | /
Cc1ccc(NC(=O)C2Cc3ccccc3N2C(=O)c2ccccc2)cc1Cl (stereo unspecified) | / | / | 10%[46 µM] | / | /
CCCCCCCCCCCCCCCC(=O)NC(C)C | -3% | -2% | / | -2% | /
Cc1cc(C)nc(SCC(=O)NN)n1 | / | / | 12%[46 µM] | 10µM* | /
SMILES | HPGD inh | 12-hLO inh | LMNA splice mod | ALDH1A1 inh | PNC inhibitor
Brc1cc2[nH]cnc2c2ccccc12 | 22µM* | 2% | 18% | 14µM* | 5
CCOc1ccc(/C(O)=C2\C(=O)C(=O)N(c3cc(C)on3)C2c2ccccc2OC)cc1 (stereo unspecified) | ? | -5% | -10% | 22µM* | ?
CCOC(=O)c1ccc(NC2OC(=O)c3ccccc32)cc1 (stereo unspecified) | -3% | 2% | -2% | 5% | -94*
Nn1c(C2COc3ccccc3O2)n[nH]c1=S (stereo unspecified) | / | / | / | 4.5µM* | /
COc1ccccc1Cn1c(CNS(=O)(=O)c2cccc([N+](=O)[O-])c2)nc2cccnc21 | / | / | -11%[46 µM] | / | /
O=c1[nH]c(CN2CCc3ccccc32)nc2scc(-c3cccs3)c12 | -27% | -21% | ? | 25µM* | ?
O=C1C2C3C=CC(C3)C2C(=O)N1/N=C/c1cc(Br)cc([N+](=O)[O-])c1O (stereo unspecified) | -15% | -8% | ? | ? | ?
Cc1ccc(NC(=O)N2CCN(c3nnc(C)c4c(C)n(-c5ccc(Cl)cc5)nc34)CC2)c(C)c1 | / | / | -12%[46 µM] | / | /
OCCNc1ncnc2c1ncn2[C@@H]1O[C@@H](CO)[C@H](O)[C@@H]1O | -8% | 3%[11.4 µM] | / | -6%[13.5 µM] | /
O=C(CSc1nc(-c2ccco2)cc(C(F)(F)F)n1)N1CCN(c2ccc(Cl)cc2)CC1 | -22% | -2% | ? | -10% | -27
O=c1[nH]c(SCc2nc3c(cnn3-c3ccccc3)c(=O)[nH]2)nc2ccccc12 | 0.79µM* | 2% | -47% | ? | -108*
CCn1nnnc1SCC(=O)NCc1ccc2c(c1)OCO2 | -11% | -9% | -1% | -9% | 3
O=C(NC(=S)N1CCN(c2ccc([N+](=O)[O-])cc2)CC1)c1ccc(F)cc1 | -26% | -6% | ? | 7.1µM* | ?
CC1CC[C@]2(CO)CC[C@]3(C)C(=CCC4[C@@]5(C)CCC(O)C(C)(C)C5CC[C@@]43C)C2C1C (stereo partly specified) | -12% | -3% | / | 3% | /
O=C(O)c1ccc(N/N=C/c2ccc(OC(=O)c3ccccc3Cl)cc2)cc1 | 25µM* | 1% | 9% | 3% | ?
CN(C)CCN(c1ccccn1)c1ccccn1 | -4% | 2%[11.4 µM] | / | 8%[13.5 µM] | /
CCCCCCNC(=O)Cc1c(O)c2ccccc2[nH]c1=O | ? | -8% | -6% | ? | ?
COc1ccccc1Cc1nc2ccccc2nc1SCC(=O)NCc1ccccc1Cl | / | / | 3%[46 µM] | / | /
CCC1CCCCN1C(=O)CSc1nc2ccsc2c(=O)n1Cc1ccccc1 (stereo unspecified) | -14% | 3% | 12% | ? | 9
NS(=O)(=O)c1ccc(NC(=O)Nc2ccccc2F)cc1 | -1% | -1%[11.4 µM] | / | 3%[13.5 µM] | /
Cc1nn2c3c(cnc2c1-c1ccccc1)C(=O)CC(c1ccco1)C3 (stereo unspecified) | -13% | -7% | 12% | 25µM* | -20
COc1cccc(OCCn2cc(C(=O)c3ccco3)c3ccccc32)c1 | ? | -5% | ? | 22µM* | 33
Nn1c(SCC(=O)NC2CCCCC2)nnc1C1CC1 | -10% | 2% | 7% | 24µM* | ?
O=C1CCC(=O)N1OCCCOc1ccc(Br)cc1Cl | 18µM* | -2% | -8% | -2% | -11
Cc1ccc(CNC(=O)CN2N=C(c3ccccc3)CCC2=O)cc1 | / | / | -3%[46 µM] | / | /
CC(=O)Nc1ccc(S(=O)(=O)N(C)c2ccccc2)cc1 | -12% | -3% | 1% | 1% | 28
